Compounds with a hit are over-represented: about 12% of the library has one in this group of screens.
Sm TGR inh – inhibitors of Schistosoma mansoni thioredoxin glutathione reductase. Q962Y6. purified TGR, DTNB reduction, TNB absorbance 405 nm. Potency, µM (titrated, usually from 114 µM), for inactives: top-dose activity change, negative = inhibition, usual class: inhibitors. 360,000 compounds, 3% hits; note: % is set by controls: 0 for no effect and ±100 for the full control effect; nearly all actives have a fitted effect of over 60% in size
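TGR 20 nM + NADPH 100 uM (dispensed conc.), cpd preinc 15 min RT; start with NADPH (500 uM addition) then DTNB (15 mM addition). Kinetic TNB absorbance, 405 nm filter. Four-parameter Hill fit across titration.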
Pf growth 48h – P. falciparum growth inhibition at 48 hours (one generation) | P. falciparum luciferase growth in erythrocytes, 48 h | AID 504832 | 310,000 compounds, 5.9% hits | Potency, µM (titrated, usually from 28.7 µM), for the others: top-dose activity change, negative = inhibition, usual class: inhibitors; note: % is set by controls: 0 for no effect and ±100 for the full control effect
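First compound was added to culture medium, then infected red cells at 0.1% parasitemia and 2% hematocrit (final). After incubation at 37 C under 5% CO2, luciferase detection reagent was dispensed and light output recorded.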
AmpC detergent – inhibitors of E. coli AmpC beta-lactamase with detergent; P00811; AmpC hydrolysis of nitrocefin, absorbance 480 nm, 0.01% Triton; Potency, µM (highest dose often 114 µM), inactives show at the top dose activity change, negative = inhibition, hits mostly inhibitors; 370,000 compounds, 0.041% hits; AID 485294;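 note: 0% = no-compound wells and -100% = no-enzyme wells; nearly all actives have a fitted effect of over 25% in size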
Target sequence (P00811 whole entry, looked up): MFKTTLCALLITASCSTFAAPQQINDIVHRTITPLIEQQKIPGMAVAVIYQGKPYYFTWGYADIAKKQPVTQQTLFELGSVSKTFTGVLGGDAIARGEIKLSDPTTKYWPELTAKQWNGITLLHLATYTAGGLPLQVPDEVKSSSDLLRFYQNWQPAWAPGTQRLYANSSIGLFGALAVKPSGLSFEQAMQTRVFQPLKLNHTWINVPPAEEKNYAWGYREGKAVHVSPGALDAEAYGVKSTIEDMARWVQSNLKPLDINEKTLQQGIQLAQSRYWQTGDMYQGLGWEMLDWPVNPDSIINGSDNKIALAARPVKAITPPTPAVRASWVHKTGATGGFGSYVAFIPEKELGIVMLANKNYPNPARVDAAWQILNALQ
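AmpC (5.3 nM in the dispensed reagent) in 20 mM phosphate pH 7.0 with 0.01% (detergent screen) or 0.0001% Triton X-100 was preincubated with compounds for 15 min at room temperature. Nitrocefin was then added from an 800 uM solution, and hydrolysis was followed at 480 nm.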
Pf growth 96h – P. falciparum growth inhibition at 96 hour, primary screen for plastid delayed-death inhibitors; P. falciparum luciferase reporter growth, 96 h; Potency, µM (series often up to 28.7 µM), inactives show at the highest dose activity change, negative = inhibition, usual class: inhibitors; 320,000 compounds, 6.9% hits; note: % is set by controls: 0 for no effect and ±100 for the full control effect
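Infected RBCs, 2% Hct / 0.05% parasitemia final; luciferase-reporter P. falciparum; cpd 96 h, 37 C, 5% CO2; luciferase detection reagent; luminescence.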
AmpC inh no detg – AmpC beta-lactamase inhibition without detergent; AmpC nitrocefin hydrolysis, absorbance 480 nm, 0.0001% Triton; Potency, µM (top dose mostly 57.1 µM), inactives show top-dose activity change, negative = inhibition, most hits filed as inhibitors; 330,000 compounds, 0.52% hits; AID 485341;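 note: plate controls were no compound for no effect and no enzyme for full effect; nearly all actives have a fitted effect of over 20% in size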
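20 mM phosphate pH 7.0 + 0.01% (detergent screen) or 0.0001% Triton X-100; 5.3 nM AmpC reagent; cpd preinc 15 min RT; nitrocefin (800 uM stock) to start; A480 q20 s × 4 min; Activity was normalised to no-enzyme and no-compound control wells.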
SARS PLP yeast – inhibitors of SARS-CoV papain-like protease in yeast; S. cerevisiae expressing SARS-CoV PLpro, growth rescue; Potency, µM (series often up to 32.9 µM), for the others: at the highest dose activity, positive = growth rescue, most hits filed as activators; 330,000 compounds, 0.19% hits; calls by dose curve; note: 0% is about no effect; nearly all actives have a fitted effect of over 55% in size
Active calls of the source: *; ? = inconclusive; · = no result given. Unless noted, calls come from the whole dose curve; as a rule, active = well fitted curve in the direction sought with a large enough effect; inconclusive = small, poorly fitted or top-dose-only effect, or another doubt; inactive = no such curve, though single readings can be large; an effect the other way counts as inactive or inconclusive. Potency is the fitted concentration of half-maximal effect.

SMILES	Sm TGR inh	Pf growth 48h	AmpC detergent	Pf growth 96h	AmpC inh no detg	SARS PLP yeast
O=C(NCCN1CCCC1)c1ccc2c(c1)N(Cc1ccc(F)cc1)C(=O)c1ccccc1S2=O (configuration not stated)	4%	12µM*	?	?	59%	-10%
N#Cc1c(N2CCNCC2)nc(-c2ccco2)c2c1CCCC2	7%	6%	9%	32%	-16%	0%
Cc1ccccc1NC(=O)C(=O)NCC(c1ccc2c(c1)OCO2)N1CCN(c2ccccc2)CC1 (configuration not stated)	0%	·	0%	·	·	·
O=C(Nc1ccccc1)c1ccc(NCc2ccco2)c(S(=O)(=O)N2CCOCC2)c1	32µM*	?	-1%	23%	?	0%
Cc1cc(C)cc(NC(=O)CSc2nnc(-c3ccc(S(=O)(=O)N4CCCC4)cc3)o2)c1	4%	?	?	5.2µM*	-30%	-1%
Cc1csc2nc(CCNS(=O)(=O)c3ccc(F)cc3)cn12	-3%	·	5%	·	·	·
Cc1cc(C)c2nc(C)cc(N/N=C/c3ccc(O)cc3)c2c1	1%	0.13µM*	?	-2%	-31%	0%
O=C(Nc1ccsc1C(=O)NC1CCCCC1)c1ccc(F)cc1	0%	1.7µM*	?	1.7µM*	-19%	1%
CCOC(=O)N1CCN(C(=O)c2ccc3c(c2)NC(=O)/C(=C\c2cccc(C)c2)S3)CC1	2%	?	1%	?	33%	11%
CCOc1ccccc1N(C)C(=O)CCS(=O)(=O)c1ccc2c(c1)NC(=O)C(C)S2 (configuration not stated)	35µM*	?	-5%	104%	4%	1%
CCOc1ccccc1NC(=O)Cn1c(=O)n(Cc2ccco2)c(=O)c2ccc(C(=O)NC3CCCC3)cc21	-10%	·	-2%	·	·	·
NC(=O)C1=C[C@H](c2ccc(Br)cc2)C[C@H](OCc2ccc(CO)cc2)O1	-31%	1%	-6%	20%	49%	-1%
C=CCN1C(=O)C2(OCCCO2)c2cc(C)ccc21	15%	28%	-6%	-20%	3%	0%
Nc1nonc1C(=O)NCCNC(=O)c1cccc(Cl)c1	3%	6%	-3%	-19%	-5%	3%
COc1ccc(-c2nnc3n2N(C(C)=O)C(c2ccc(Cl)c(Cl)c2)=C(C(C)=O)S3)cc1	0%	·	0%	·	·	·
N#C/C(=C\c1ccc(N2CCOCC2)o1)c1ccccc1	1.1µM*	10%	4%	409%	8%	-5%
Cc1ccc2nc(SCc3nnc(-c4ccccc4Br)o3)[nH]c2c1	3%	3%	1%	-9%	-32%	-9%
CCN(C(=O)c1cc(S(=O)(=O)N2CCc3ccccc32)cn1C)c1cccc(C)c1	8%	·	27%	·	·	·
O=C(CCCn1c(=O)c2ccccc2n(Cc2cccc(F)c2)c1=O)NC1CCN(Cc2ccccc2)CC1	2%	6.6µM*	4%	?	195%	0%
COc1ccc(C(CCN2CCCC(C)C2)c2c(OC)cc(OC)c3c2OC(=O)CC3c2cc(OC)c(OC)c(OC)c2)cc1 (configuration not stated)	-12%	12µM*	2%	10µM*	188%	2%
Oc1ccc(C[C@@H]2CNC(=S)N2CCCCC2CCCCC2)cc1	1%	?	12%	?	-36%	0%
CC(C)(C)C1=CC(=O)C(=O)C(C(C)(C)C)=C1	20µM*	-20%	-14%	-26%	-12%	-67%
COc1ccc(/C(C)=N/NC(=O)c2ccccc2N)cc1	1%	?	?	3.7µM*	-18%	0%
COCCN=C1Sc2nc3cc(C)c(C)cc3cc2CN1Cc1cccs1	-21%	10µM*	-7%	?	-49%	4%
O=[N+]([O-])c1cccc(C2NCC(c3ccccc3Cl)c3c2[nH]c2ccccc32)c1 (configuration not stated)	0%	-7%	0%	13µM*	-39%	-19%
CC(=O)Nc1ccc(NC(=O)c2nc(S(=O)(=O)Cc3ccc(F)cc3)ncc2Cl)cc1	3.2µM*	·	?	·	·	·
CCN(C(=O)CN1C(=O)NC(c2ccccc2)(c2ccc(C)c(C)c2)C1=O)C1CCS(=O)(=O)C1 (configuration not stated)	-9%	?	-8%	13µM*	160%	3%
Cc1ccc(C(=O)Nc2ccc3c(c2)OCO3)o1	-10%	90%	-14%	119%	-7%	-10%
CCCCSc1nnc([C@@H]2CCCN2C(=O)OC(C)(C)C)o1	-4%	?	32µM*	-30%	64%	6%

Source: PubChem (National Center for Advancing Translational Sciences (NCATS))
